Test results taken from publication PMC5540273 (PLoS ONE, 2017).

Each compound was assayed on RPS6KA4(Kin.Dom.1-N-terminal). Details: concentration: 1 μM, replicates: in singlicate; n = 1.
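Further: KINOMEscan kinase panel screen.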

Compound | %Inh
CN(C)Cc1ccc(-c2ccc3c(Nc4ccc(Oc5ccccn5)cc4)ccnc3c2)o1 [GW567148] | 2%
Cn1cc(-c2ccc3c(c2)CCN3C(=O)Cc2cccc(Cl)c2)c2c(N)ncnc21 [GSK2606590] | 22%
O=c1[nH]cc(-c2ccc(N3CCOCC3)cc2)c2sc(-c3cn[nH]c3)cc12 [GSK2276055] | 2%
CN1CCN(Cc2cccc(-c3ccc4c(Nc5ccc(Oc6ccccc6)cc5)ccnc4c3)c2)CC1 [GW578342] | 0%
COc1cccc(-c2ccc3c(NC(=O)C4CC4)n[nH]c3n2)c1 [SB-710903] | 2%

The compounds below were run on RPS6KA4(Kin.Dom.2-C-terminal). Details: concentration: 1 μM, replicates: in singlicate; n = 1.

Compound | %Inh
Cc1cccc(Nc2nc(N[C@H]3CCNC3)ncc2C(N)=O)c1.Cl [GSK2197149] | 0%
O=C(Nc1ccccc1F)NC1CCN(c2ccnc(Nc3ccc(F)cc3)n2)CC1 [GSK1379800] | 0%
CN(C)S(=O)(=O)c1cc(-c2ccc3nccc(-c4cccc(S(N)(=O)=O)c4)c3c2)cnc1N [GSK1669921] | 0%
COc1ccc(CNC(=O)NC2CCN(c3ccnc(Nc4ccc(F)cc4)n3)CC2)cc1 [GSK1379788] | 0%
Cl.Cl.NCC(C(=O)Nc1cc(Br)c(-c2ccnc3[nH]ccc23)s1)c1ccccc1 (centres unmarked) [GSK1269851] | 1%
COC(=O)Nc1nc2ccc(Oc3ccc(NC(=O)Nc4cc(C(F)(F)F)ccc4F)cc3)cc2n1C.Cl [GW692089] | 0%
Nc1ncc(-c2cccnc2)c2scc(-c3ccc4c(c3)CCN4C(=O)Cc3ccccc3)c12 [GSK683281] | 0%
Cc1ccc(C(=O)Nc2ccc(Nc3ccnc4cc(-c5nccs5)ccc34)cc2O)cc1.Cl [GW494702] | 0%
Cn1cc(-c2[nH]c3cc(NC(=O)[C@H](N)C4CCCCC4)cc4c3c2C=NNC4=O)cn1 | 96.2%
CCc1ccc(-c2ccc3c(c2)-c2c(cnn2C)S(=O)(=O)N3C)cc1 | 0%
Nc1ncc(-c2ccc3nccc(-c4ccncc4)c3c2)cc1S(=O)(=O)N1CCOCC1 [GSK1627798] | 0%
O=C(Nc1n[nH]c2nc(-c3ccc(O)cc3)ccc12)C1CC1 [SB-710363] | 99.5%
O=C(O)C(F)(F)F.O=C(O)C(F)(F)F.O=c1[nH]ccc2nc(N[C@@H]3CCCNC3)nc(Nc3ccc(S(=O)(=O)N4CCOCC4)cc3)c12 [GSK2177277] | 98.5%
COc1cccc(NC(=O)NC2CCN(c3ccnc(Nc4cc(OC)c(OC)c(OC)c4)n3)C2)c1 (centres unmarked) [GSK1379763] | 0%
CCS(=O)(=O)c1ccc(OC)c(Nc2nccc(-c3c(-c4cccc(NC(=O)c5c(F)cccc5F)c4)nn4ncccc34)n2)c1 [GSK326180] | 0%
COC(=O)Nc1nc2cc(Oc3ccc(NC(=O)Nc4cc(C(F)(F)F)ccc4F)cn3)ccc2[nH]1.Cl.Cl [GW681170] | 0%
COc1cc(Nc2nccc(N3CCC(NC(=O)Nc4cccc(C(C)=O)c4)C3)n2)cc(OC)c1OC (centres unmarked) [GSK1379753] | 0%
COc1cc(Nc2nccc(-c3c(-c4cccc(NC(=O)c5c(F)cccc5F)c4)nn4ccccc34)n2)cc(OC)c1OC [GSK323521] | 0%

Compound | %Inh
Cl.Cl.NCC(NC(=O)c1cc(-c2ccccc2)c(-c2ccnc3[nH]ccc23)s1)c1ccccc1 (centres unmarked) [GSK1321561] | 0%
Cl.c1ccc(-c2ccc3c(Nc4ccc5[nH]ncc5c4)ccnc3c2)nc1 [GW440137] | 0%
CN1CCN(CCCNc2nccc(-c3c(-c4ccc(F)cc4)nn4cc(C(F)(F)F)ccc34)n2)CC1 [GW621581] | 0%
Cl.Cl.NCC(NCc1ccc(-c2ccnc3[nH]ccc23)s1)c1ccccc1 (centres unmarked) [GSK1321565] | 57%
COc1cc(Nc2ncc3c(C)nc(-c4cc5ccccc5[nH]4)n3n2)cc(OC)c1OC [GW869516] | 0%
Nc1ncnc2c1nc(-c1ccccc1)n2-c1ccccc1 [SKF-97293] | 10%
O=C(Nc1cccc(-c2nn3ccccc3c2-c2ccnc(Nc3cccc(C(F)(F)F)c3)n2)c1)c1c(F)cccc1F [GSK292658] | 0%
CCCCc1nn2ncccc2c1-c1ccnc(Nc2ccc(N3CCN(C)CC3)cc2)n1 [GW684941] | 0%
Fc1ccc(-c2ncn(C3CCNCC3)c2-c2ccnc(Oc3ccc(-c4ccccc4)cc3)n2)cc1 [SB-245391] | 0%
FC(F)(F)c1ccc(/C=C/c2cncnc2Nc2ccc3[nH]c(Cc4ccccc4)nc3c2)cc1 [GW709199] | 0%
CC(=O)N1CCN(c2ccc(Nc3nccc(-c4sc(C(C)C)nc4-c4cccc(NS(=O)(=O)c5cccc(Cl)c5)c4)n3)cn2)CC1 [GSK1660437] | 0%
CC(=O)Nc1nc2cnc(Nc3cc(NC(=O)c4cccc(C5(C#N)CC5)c4Cl)ccc3C)nc2s1 | 0%
NCCCC(NC(=O)c1cc(Br)c(-c2ccnc3[nH]ccc23)s1)c1ccccc1.O=C(O)C(F)(F)F.O=C(O)C(F)(F)F (centres unmarked) [GSK1287544] | 1%
CN(C)Cc1ccc(-c2ccc3c(Nc4ccc(Oc5ccccn5)cc4)ccnc3c2)o1 [GW567148] | 0%
Cn1cc(-c2ccc3c(c2)CCN3C(=O)Cc2cccc(Cl)c2)c2c(N)ncnc21 [GSK2606590] | 0%
O=c1[nH]cc(-c2ccc(N3CCOCC3)cc2)c2sc(-c3cn[nH]c3)cc12 [GSK2276055] | 0%
CN1CCN(Cc2cccc(-c3ccc4c(Nc5ccc(Oc6ccccc6)cc5)ccnc4c3)c2)CC1 [GW578342] | 0%
COc1cccc(-c2ccc3c(NC(=O)C4CC4)n[nH]c3n2)c1 [SB-710903] | 0%
